Rows were chosen to be rich in hits. Some 3.7% of all compounds tested hit in one or more screens of this group.
MazF activator: MazEF (E. coli) toxin RNase activation; P0AE70; FAM/BHQ RNA-DNA oligo cleavage fluorescence, 5 h; activation, % at 20 µM; actives 0.32% (n = 350,000); AID 504720; in the data active means activation above about 50%
Target sequence (P0AE70 whole entry, looked up): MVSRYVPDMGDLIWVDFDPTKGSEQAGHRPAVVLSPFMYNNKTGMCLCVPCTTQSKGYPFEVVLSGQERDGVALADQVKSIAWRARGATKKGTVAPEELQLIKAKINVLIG
Bead autofluor: counter-screen for toxin protease inhibitors: compound fluorescence. compound autofluorescence counterscreen, microsphere flow cytometry; active compounds read high. fluorescence intensity (test concentration not listed). actives 3.1% (n = 360,000); in the data active means fluorescence intensity above about 16000; inconclusive means no clear call, values can overlap the other calls
BoNT F protease: inhibitors of Botulinum neurotoxin F light chain protease; Multiplex microsphere protease cleavage assay, flow cytometry; inhibition, % at 10 µM; actives 0.22% (n = 360,000); AID 588497; in the data active means inhibition above about 35%, passing the limit was not always enough; inconclusive means no clear call, values can overlap the other calls
Anthrax LF inh2: blocks Bacillus anthracis lethal factor protease; P15917; actives 0.12% (n = 360,000); inhibition, % at 10 µM; multiplex microsphere protease cleavage assay, LF
BoNT-A LC inh2: BoNT A light chain protease inhibition. inhibition, % at 10 µM. multiplex microsphere protease substrate cleavage, flow cytometry. actives 0.17% (n = 360,000). AID 588499
Each line names hits and unclear results; the compound was inactive in the other large screens. Unless noted, no stated cut-off is given here; in the data, active means inhibition above about 30%; inconclusive means no clear call, values can overlap the other calls; inactive means below that.

COc1ccc(/C(N)=N/OC(=O)c2cc(-c3ccccc3)nc3ccccc23)cc1	Bead autofluor 19686
CC1(C(=O)NC2CCCCCCC2)CCC(=O)N1Cc1cccs1 (stereo not given)	Bead autofluor 16346
CCCC(=O)C1=C(O)C(C(=O)OC)C(C)(C)CC1=Nc1ccc(C)cc1 (stereo not given)	none
COc1ccc(C=NCCC2(O)CC(C)N(C)CC2C)cc1 (stereo not given)	BoNT F protease 54
CC(C)Cc1nnc(NC(=O)c2cc(-c3ccccc3)nc3ccccc23)s1	Bead autofluor 16445
Cc1ccc(S(=O)(=O)NCc2ccc(C(=O)NC3CCC(O)CC3)cc2)cc1C (stereo not given)	none
O=C(COn1nnc2ccccc21)N1CCN(Cc2ccccc2)CC1	none
CSc1nc(C)cc(OCC(=O)n2nc(C)cc2C)n1	Bead autofluor 23438, BoNT-A LC inh2 inconclusive
c1ccc2c(c1)oc1c(Nc3ccc4c(c3)OCCO4)ncnc12	Bead autofluor 19956
Cc1ccc(OCC(=O)N2CCN(C(=O)Cc3ccccc3)CC2)cc1	none
CCOC(=O)c1c(C)n(C)c2ccc(OCC(O)Cn3nc(C)cc3C)cc12 (stereo not given)	Bead autofluor 16244
Cc1ccc(N/C=C/C(=O)c2sc(-c3ccccc3)nc2C)cc1	BoNT-A LC inh2 32.2
CC1CCN(CCCNC(=O)c2cc3sccc3n2C)CC1	Bead autofluor 20532
CCCc1ccc(-c2cc(C(=O)NCCc3ccc(S(N)(=O)=O)cc3)c3ccccc3n2)cc1	Bead autofluor 22125
CCN1C(=O)[C@H]2[C@@H](c3ccc(OC)cc3)N[C@]3(CCCN(Cc4ccc(OC)cc4)C3=O)[C@H]2C1=O	none
Cc1ccc(S(=O)(=O)CC(=O)N2CCOCC2)cc1	none
CCOC(=O)N=S(N)(=O)c1ccc(Cl)cc1 (stereo not given)	none
COc1ncccc1C(=O)N1CCC(n2nccc2NC(=O)CC(C)C)CC1	none
CCOC(=O)Cc1csc(NC(=O)c2c(-c3c(F)cccc3Cl)noc2C)n1	Bead autofluor 21863
CCc1nc2ccc(C(=O)NCCOc3ccc(OC)cc3)cn2c1N(C)C(=O)C1CCCCC1	none (no result: MazF activator)
Cc1ccccc1N1C(=O)[C@@H]2Cc3ccccc3CN2C1=O	Bead autofluor 19296, BoNT-A LC inh2 inconclusive
O=C(Nc1ccc(Oc2ccccc2)cc1)c1csc([C@@H]2C[C@H](O)[C@@H](CO)O2)n1	none (no result: MazF activator)
O=C(Nc1ccc(CN2CCOCC2)cc1)c1ccccc1F	Bead autofluor inconclusive, BoNT F protease inconclusive, Anthrax LF inh2 inconclusive, BoNT-A LC inh2 inconclusive
COCCn1c(SCc2csc(-c3ccccc3)n2)nc2ccccc21	Bead autofluor 22786, BoNT-A LC inh2 inconclusive
Cc1cccn2c(=O)c(/C=N/O)c(N3CCCC3)nc12	Bead autofluor 16881, BoNT-A LC inh2 inconclusive
CCOCCCNC(=O)c1c[nH]c2cc(OC)ccc2c1=O	none
O=C(c1ccccc1)N1CCC2(CC1)NCCc1[nH]cnc12	none
CCN1CCCC1CNCc1cc(OC)c(OC)c(OC)c1 (stereo not given)	Bead autofluor 24874
CCCSc1nnc(CSc2nc3ccccc3s2)n1-c1ccccc1	Bead autofluor 17205
Cc1ccc(NC(=O)CCn2c(=O)[nH]c3ccsc3c2=O)cc1	none (no result: Bead autofluor, BoNT F protease, Anthrax LF inh2, BoNT-A LC inh2)
CC1(C(=O)NS(=O)(=O)c2cccc(C#N)c2)CCN1C(=O)Cc1ccccc1 (stereo not given)	none (no result: MazF activator)
CCCCCn1c(SCC(=O)OCC)nc2cc(C(=O)N3CCC(C(N)=O)CC3)ccc2c1=O	Bead autofluor 21996
COc1ccc(CCNc2ccncn2)cc1	none
Nc1[nH]c(C(=O)c2ccccc2)c(-c2ccccc2Br)c1C(=O)c1ccccc1	none (no result: MazF activator)
CCCn1c(O)c(/C=C2\C=NN=C2c2ccccc2)sc1=S	Bead autofluor 25085
Cc1cnc(C(=O)OCC(=O)c2ccc(Cl)cc2)cn1	none
Cc1ccc(CSc2ncnc3c2cnn3Cc2ccccc2)cc1C	Bead autofluor 21383
CC(=O)Nc1ccc(C(=O)COC(=O)C2CC3CCCC(C2)C3=O)cc1 (stereo not given)	none
CN(Cc1c(F)cccc1Cl)C(=O)c1ccc(NC(=O)CC2SC(N3CCCCC3)=NC2=O)cc1 (stereo not given)	none (no result: Bead autofluor, BoNT F protease, Anthrax LF inh2, BoNT-A LC inh2)
CN(C)c1ccc(/C=C(\C#N)C(=O)Nc2nc3c(s2)CCN(Cc2ccccc2)C3)cc1	BoNT F protease 58
COc1ccc(CNC(=O)/C=C/c2cc([N+](=O)[O-])ccc2OC(F)F)cc1	Bead autofluor 16762, BoNT-A LC inh2 inconclusive
O=C1C=Cc2cccc3ccc(O)c1c23	Anthrax LF inh2 38.0, BoNT-A LC inh2 61.1
O=C(Cc1ccccc1)N1CCC(c2nc(-c3ccc(F)cc3)no2)CC1	Bead autofluor 16726
CCOC(=O)c1[nH]c(C)c(C(=O)N2CCN(c3ccccc3)CC2)c1C	none
O=C(CC1C(=O)NCCN1C(=S)Nc1ccccc1)Nc1ccc2c(c1)OCCO2 (stereo not given)	Bead autofluor 24623
O=C(Cn1nnc(-c2ccc(S(=O)(=O)N3CCCC3)cc2)n1)NCC1CCCO1 (stereo not given)	Bead autofluor 22963
CCOc1cccc(-c2cnc3cccnn23)c1	none (no result: MazF activator)
CC1CCN(S(=O)(=O)c2ccc(NC(=O)Cc3cccs3)cc2)CC1	Bead autofluor 20322
Clc1ccc(Nc2ncn[nH]2)cc1	Bead autofluor 23107
CCCCCCCCC(c1nc2ccccc2[nH]1)N1CCN=C1c1cc2ccccc2[nH]1 (stereo not given)	none (no result: MazF activator)
Cc1ccc(NC(=O)Cc2nnc(SCC(=O)NC3CCCC3)n2C)cc1	none
O=C(Nc1cccc2cccnc12)c1ccc2c(c1)OCCO2	Bead autofluor 23021, BoNT-A LC inh2 inconclusive
COc1ccc(OC)c(NC(=O)CCCCCn2nnc3ccccc3c2=O)c1	none
CC1(C(=O)NS(=O)(=O)c2ccccc2Cl)CCN1C(=O)Cc1ccccc1Cl (stereo not given)	none (no result: MazF activator)
CC(C)(C)C(=O)N1CCN(c2nc3ccccc3s2)CC1	none
O=C(CN1CCN(c2ccccn2)CC1)N1c2ccccc2Sc2ccc(C(F)(F)F)cc21	Bead autofluor 17711
O=[N+]([O-])c1nn(-c2ccc(Cl)cc2)n(O)c1=NCc1cccnc1	none
CC(C)NC(=O)c1ccc(-c2ccc(F)c(F)c2)c2ccoc12	none (no result: MazF activator)
CCOc1ccc(-c2csc(NC(=O)C3CCCO3)n2)cc1 (stereo not given)	Bead autofluor 21480
COC(=O)Cc1ccc(OC2(C)CCN(Cc3ccccc3OC(F)F)C2)cc1 (stereo not given)	none (no result: MazF activator)
c1ccc2nc3c(nc2c1)c1ccccc1n3CCN1CCOCC1	none
COc1cccc(/C=C/c2ccccn2)c1O	Bead autofluor 24116
CC(C)Oc1cccc(-c2cc(C(=O)NN3CCOCC3)c3ccccc3n2)c1	none
CSc1ccccc1NC(=O)CN(c1cccc(C)c1)S(C)(=O)=O	Bead autofluor 23782
CCCc1nc2ccc(C)cn2c1Cc1ccc(OC)cc1C	none (no result: MazF activator)
O=C(Nc1cccc(Cl)c1)N1CCSc2cc(Cl)ccc21	Bead autofluor 19711
N/C(=N\OC(=O)c1ccc(Br)cc1)c1cccc([N+](=O)[O-])c1	BoNT F protease inconclusive

Compound activity: PubChem BioAssay, several laboratories
